According to PubChem BioAssay (Tox21):
Values joined by “and” are separate entries in the source; they are usually repeats but may differ in a detail not shown here. Identical values can stand only once. Results filed as inconclusive are left out. Active and inactive are the calls of the source. Unless noted, calls follow the shape of the dose curve; as a rule, active = well fitted curve in the direction sought with a large enough effect in the repeat runs; inconclusive = weak or mixed curves; inactive = no such curve, though single readings can be large; an effect the other way counts as inactive or inconclusive.

Tests used:
[1] = biological target: Thyrotropin receptor (Homo sapiens) (UniProt P16473); test: qHTS assay to identify small molecule agonists of the thyroid stimulating hormone receptor (TSHR) signaling pathway (AID 1224843; calls by dose curve; also: nearly all actives have a fitted effect of over 45% in size)
Sequence of Thyrotropin receptor (Homo sapiens) (P16473 whole entry, looked up): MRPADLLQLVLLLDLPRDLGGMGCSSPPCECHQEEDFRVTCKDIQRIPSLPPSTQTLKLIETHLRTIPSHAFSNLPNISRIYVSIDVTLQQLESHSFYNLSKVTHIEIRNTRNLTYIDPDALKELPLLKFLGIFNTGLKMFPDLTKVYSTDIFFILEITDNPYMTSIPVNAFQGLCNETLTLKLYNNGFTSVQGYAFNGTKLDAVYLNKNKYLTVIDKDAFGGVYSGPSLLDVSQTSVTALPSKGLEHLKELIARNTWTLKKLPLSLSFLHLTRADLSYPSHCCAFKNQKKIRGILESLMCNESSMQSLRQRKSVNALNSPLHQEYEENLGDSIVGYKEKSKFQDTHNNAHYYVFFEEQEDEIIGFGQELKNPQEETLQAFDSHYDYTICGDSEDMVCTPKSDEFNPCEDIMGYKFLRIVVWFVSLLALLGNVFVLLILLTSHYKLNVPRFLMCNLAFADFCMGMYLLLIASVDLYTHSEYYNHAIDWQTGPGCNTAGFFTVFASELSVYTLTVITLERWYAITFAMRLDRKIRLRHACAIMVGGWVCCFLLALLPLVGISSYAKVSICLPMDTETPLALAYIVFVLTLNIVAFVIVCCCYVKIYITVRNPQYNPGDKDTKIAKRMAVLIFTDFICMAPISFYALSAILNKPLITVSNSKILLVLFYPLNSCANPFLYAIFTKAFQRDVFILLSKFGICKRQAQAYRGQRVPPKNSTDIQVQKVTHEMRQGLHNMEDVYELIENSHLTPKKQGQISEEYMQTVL
In short: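 TSHR-HEK293 cells in agonist mode, 30 min room-temperature step, then cAMP measured by competitive HTRF (cAMP-d2 with anti-cAMP cryptate) after 1 h at room temperature. Tested at 15 concentrations in triplicate.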

[2] = qHTS assay to identify small molecule agonists of the hypoxia (HIF-1) signaling pathway - cell viability counter screen (AID 1224844; calls by dose curve; also: nearly all actives have a fitted effect of over 50% in size)
In short: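 HRE-bla ME-180 cells, 2,000/well in 0.5% dialyzed FBS medium, treated 17 h at 37C with compounds. Viability read in the same wells as the bla reporter, by CellTiter-Glo luminescence after 30 min at room temperature.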

[3] = qHTS assay to identify small molecule agonists of H2AX (AID 1224845; active = well fitted activation curve with a large enough effect in the signal ratio in the repeat runs, not every such curve was filed as active; the % refers to the signal ratio)
In short: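 Wild-type CHO-K1 cells, plated overnight, exposed 3hr at 37C to 15 concentrations (0.76% DMSO final). Lysed, then HTRF anti-pH2AX (S139) cryptate and anti-H2AX-d2 antibodies, 24 hr room temperature; 665/620 nm emission read.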

[4] = qHTS assay to identify small molecule agonists of the hypoxia (HIF-1) signaling pathway (AID 1224846; active = well fitted activation curve with a large enough effect in the signal ratio in the repeat runs, not every such curve was filed as active; the % refers to the signal ratio)
In short: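 HRE-bla ME-180 beta-lactamase reporter cells in medium with 0.5% dialyzed FBS, pre-incubated 5 h then exposed to compounds 17 h at 37C, 5% CO2; reporter induction read with CCF4-AM FRET substrate.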

[5] = qHTS assay to identify small molecule antagonists of the estrogen related receptor (ERR) signaling pathway from Tox21 library (AID 1224848); also: nearly all actives have a fitted effect of over 50% in size
In short: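 ERR reporter cell line (from NTP) seeded 2,000 cells/well, rested 6 h at 37 C/5% CO2, then pin-dosed with compounds in DMSO. After 18 h at 37 C, ONE-Glo added; luminescence read after 30 min at room temperature.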

[6] = qHTS assay to identify small molecule agonists of the estrogen related receptor (ERR) signaling pathway from Tox21 library (AID 1224849; calls by dose curve; also: nearly all actives have a fitted effect of over 15% in size); conditions: ERR reporter cell line, ONE-Glo luciferase, 18 h; at 92.4 µM (top of the series)
In short: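 ERR reporter cells (NTP line) pre-incubated 6 hours at 37 C, then exposed to compounds for 18 hours at 37 C. ONE-Glo luciferase luminescence was read after 30 minutes at room temperature.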

[7] = qHTS RealTime-Glo MT Cell Viability Assay in HepG2 cells - 24 hour (AID 1224867); also: nearly all actives have a fitted effect of over 50% in size
In short: (§1)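 Real-time, nonlytic viability: 600 HepG2 cells/well mixed with NanoLuc enzyme plus prosubstrate; 5 h settle, compound (DMSO) added by pintool; luminescence monitored over 40 h at 37 C.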

[8] = qHTS RealTime-Glo MT Cell Viability Assay in HEK293 cells - 32 hour (AID 1224868); also: top concentration of the series differs between compounds; nearly all actives have a fitted effect of over 50% in size
In short: (§2)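 Cells + reagent dispensed (600 cells/well, HEK293) → 5 h at 37 C/5% CO2 → 23 nL compound in DMSO pinned → 40 h at 37 C → luminescence read at 0, 8, 16, 24, 32, 40 h.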

[9] = A CellTox Green Cytotoxicity Assay to monitor cytotoxicity in HEK293 cells - 0 hour (AID 1224869); also: nearly all actives have a fitted effect of over 50% in size
In short: (§3)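 HEK293 cells, 600/well, were preincubated 5 hours and then exposed to compounds at 37 C for up to 40 hours. A cell-impermeant cyanine dye staining dead-cell DNA was read by fluorescence at 0, 8, 16, 24, 32 and 40 h time points.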

[10] = qHTS RealTime-Glo MT Cell Viability Assay in HepG2 cells - 40 hour (AID 1224870); also: nearly all actives have a fitted effect of over 50% in size
In short: (§4)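 HepG2 cells (600/well) mixed with RealTime-Glo MT reagent, settled 5 h at 37 C/5% CO2 before compound addition. Nonlytic NanoLuc luminescence from viable-cell prosubstrate reduction read repeatedly during 40 h treatment at 37 C.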

[11] = A CellTox Green Cytotoxicity Assay to monitor cytotoxicity in HEK293 cells - 40 hour (AID 1224871); also: nearly all actives have a fitted effect of over 45% in size
In short: as §3

[12] = qHTS RealTime-Glo MT Cell Viability Assay in HEK293 cells - 16 hour (AID 1224872)
In short: as §2

[13] = qHTS RealTime-Glo MT Cell Viability Assay in HepG2 cells - 8 hour (AID 1224873); also: nearly all actives have a fitted effect of over 55% in size
In short: as §4

[14] = qHTS RealTime-Glo MT Cell Viability Assay in HEK293 cells - 40 hour (AID 1224874); conditions: RealTime-Glo luminescence; max response: active compounds read low; also: nearly all actives have a fitted effect of over 50% in size
In short: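 600 cells/well were plated with the nonlytic NanoLuc/prosubstrate reagent, pre-incubated 5 h, then given 23 nL of compound in DMSO. Incubation at 37 C for 40 h, with luminescence from viable-cell-reduced substrate read repeatedly from 0 h.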

[15] = A CellTox Green Cytotoxicity Assay to monitor cytotoxicity in HEK293 cells - 24 hour (AID 1224875); also: nearly all actives have a fitted effect of over 45% in size
In short: as §3

[16] = A CellTox Green Cytotoxicity Assay to monitor cytotoxicity in HepG2 cells - 16 hour (AID 1224876); also: nearly all actives have a fitted effect of over 45% in size
In short: (§5)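 HepG2 cells, 600/well, preincubated 5 h with CellTox Green dye, then exposed to Tox21 compounds in DMSO at 37 C for up to 40 h. Dead-cell DNA fluorescence read at the indicated time point.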

[17] = qHTS RealTime-Glo MT Cell Viability Assay in HepG2 cells - 32 hour (AID 1224877); also: nearly all actives have a fitted effect of over 55% in size
In short: as §1

[18] = A CellTox Green Cytotoxicity Assay to monitor cytotoxicity in HepG2 cells - 24 hour (AID 1224878); also: nearly all actives have a fitted effect of over 45% in size
In short: as §5

[19] = A CellTox Green Cytotoxicity Assay to monitor cytotoxicity in HepG2 cells - 40 hour (AID 1224879); also: nearly all actives have a fitted effect of over 40% in size
In short: as §5

[20] = qHTS assay to identify small molecule agonists of H2AX - cell viability counter screen (AID 1224847; calls by dose curve; also: top concentration of the series differs between compounds; nearly all actives have a fitted effect of over 30% in size)
In short: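 Cytotoxicity counter screen in wild-type CHO-K1 cells: a 3 hr compound treatment at 37C across 15 concentrations, followed by CellTiter-Glo luminescence to gauge viable cells.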
% is scaled to controls: 0 for no effect and ±100 for the full control effect.

CNC(=O)O/N=C/C(C)(C)SC
inactive: Potency [1] | Potency [2] | Potency [3] | outcome [4] | Potency [5] | activity change, positive = activation [6] 5.2% and 5.41% | outcome [7] | Potency [8] | Potency [9] | outcome [10] | Potency [11] | outcome [12] | outcome [13] | max response [14] 6.31% and 4.21% | Potency [15] | Potency [16] | outcome [17] | Potency [18] | Potency [19]

CN(C)C(=O)Cl
inactive: Potency [1] | Potency [2] | Potency [3] | outcome [4] | Potency [5] | activity change, positive = activation [6] 5.68% and 6.16% | outcome [7] | Potency [8] | Potency [9] | outcome [10] | Potency [11] | outcome [12] | outcome [13] | max response [14] 1.46% and 5.01% | Potency [15] | Potency [16] | outcome [17] | Potency [18] | Potency [19]

CCOP(=S)(OCC)Oc1ccc([N+](=O)[O-])cc1
inactive: Potency [2] | Potency [3] | outcome [4] | Potency [20] | outcome [7] | Potency [8] | Potency [9] | outcome [10] | Potency [11] | outcome [12] | outcome [13] | max response [14] -18.1% and -17.8% | Potency [15] | Potency [16] | outcome [17] | Potency [18] | Potency [19]

Oc1c(Br)cc(Br)cc1Br
inactive: Potency [2] | Potency [3] | outcome [4] | Potency [20] | outcome [7] | Potency [8] | Potency [9] | outcome [10] | Potency [11] | outcome [12] | outcome [13] | max response [14] -1.22% | Potency [15] | Potency [16] | outcome [17] | Potency [19]

OCc1ccco1
inactive: Potency [2] | Potency [3] | outcome [4] | Potency [20] | Potency [5] | activity change, positive = activation [6] 4.84% | outcome [7] | Potency [8] | Potency [9] | outcome [10] | Potency [11] | outcome [12] | outcome [13] | max response [14] 1.99% and 6.54% | Potency [15] | Potency [16] | outcome [17] | Potency [19]

O=[N+]([O-])c1ccc(Cl)c(Cl)c1
inactive: Potency [2] | Potency [3] | outcome [4] | Potency [20] | Potency [5] | activity change, positive = activation [6] -0.469% and -6.92% | outcome [7] | Potency [8] | Potency [9] | outcome [10] | Potency [11] | outcome [12] | outcome [13] | Potency [15] | Potency [16] | outcome [17] | Potency [18] | Potency [19]
